Drawing on the supplement of paper PMC9588786, this text covers relative cell viability for 39 compounds.

Where a name gives a salt, the structure may show the parent alone. ± gives the standard deviation of the averaged measurements.
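Further: viability read as CCK-8 absorbance at 450 nm in cells co-exposed to the GPX4 inhibitor RSL3, relative to a 0.01% DMSO vehicle control.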

For this assay, the system named is HT-1080. In words: relative cell viability with RSL3 co-treatment (fraction of control); higher = stronger protection from RSL3-induced ferroptosis (higher viability). Conditions: 10 µM.
On to `Cc1c(NC(=O)OC[C@@H]2COCCN2)cn2ncnc(Nc3ccc4c(cnn4Cc4cccc(F)c4)c3)c12`, for which the relative cell viability turned out to be 0.793 ± 0.023. To `COCCOc1cnc2ccn([C@H](C)c3nnc4c(F)cc(-c5cnn(C)c5)cn34)c(=O)c2c1` belongs 0.7767 ± 0.0058; to `COc1cc2ncnc(Oc3cccc(NC(=O)Nc4cc(C(C)(C)C(F)(F)F)on4)c3)c2cc1OC`, 0.68 ± 0.17. As for `COc1cc2c(Nc3ccc(NC(=O)c4ccccc4)cc3)ncnc2cc1OCCCN1CCOCC1`, the figure is 0.717 ± 0.23. As for `CCN1CCN(Cc2ccc(-c3cc4c(N[C@H](C)c5ccccc5)ncnc4[nH]3)cc2)CC1`, the figure is 0.49 ± 0.02; as for `O=C(NOCC(O)CO)c1cc(Br)c(F)c(F)c1Nc1ccc(I)cc1F` (centres undefined), 0.897 ± 0.061. With `O=C(NCc1cccc(O)c1)Nc1nc(-c2ccncc2)cs1`, the relative cell viability was determined as 0.77 ± 0.05. Turning to `S=C(NCc1ccc2c(c1)OCO2)N1CCN(c2ncnc3c2oc2ccccc23)CC1` [Amuvatinib (MP-470)], the relative cell viability turned out to be 0.55 ± 0.072.

On to `O=C(O)c1ccc(-c2c[nH]c3ncc(-c4ccccc4)cc23)cc1C1CCCC1`, for which the relative cell viability amounted to 0.81 ± 0.017. To `CN1CCN(c2ccc3nc(-c4c(N)c5c(F)cccc5[nH]c4=O)[nH]c3c2)CC1` [Dovitinib (TKI-258) Dilactic Acid] belongs 0.563 ± 0.25; to `N#CC1(c2ccc(NC(=O)c3cccnc3NCc3ccncc3)cc2)CCCC1` [Apatinib], 0.643 ± 0.046; to `CC(C)(C)c1cc(NC(=O)Nc2ccc(-c3cn4c(n3)sc3cc(OCCN5CCOCC5)ccc34)cc2)no1` [Quizartinib (AC220)], 0.473 ± 0.04.

Regarding `COc1nccc(-c2c(-c3ccc(F)cc3)ncn2C2CCC(O)CC2)n1` (centres undefined), the relative cell viability turned out to be 0.667 ± 0.16. To `O=C(Nc1ccc(-c2ccnc(Nc3ccc(N4CCOCC4)cc3)n2)cc1)C1CCCN1` (centres undefined) belongs 0.443 ± 0.1. For the compound `CNC(=O)Nc1ccc(-c2nc(N3CC4CCC(C3)O4)c3cnn(C4CCC5(CC4)OCCO5)c3n2)cc1`, the relative cell viability was found to be 0.483 ± 0.14. As for `Cc1cc(Nc2nc(N[C@@H](C)c3ccc(F)cc3)c(C#N)cc2F)n[nH]1`, the figure is 0.29 ± 0.017; as for `CN1CCN(CCOc2cc(OC3CCOCC3)c3c(Nc4c(Cl)ccc5c4OCO5)ncnc3c2)CC1` [Saracatinib (AZD0530)], 0.727 ± 0.16. As for `COC(=O)Nc1ccc(-c2nc(N3CCOCC3)c3cnn(C4CCN(C(=O)OC)CC4)c3n2)cc1`, the figure is 0.547 ± 0.18. Take `CN(C)Cc1cccc(N/C(=C2\C(=O)Nc3cc(C(N)=O)ccc32)c2ccccc2)c1`: the relative cell viability is 0.627 ± 0.045. To `CCc1cc(Nc2nccc(-c3c(-c4ccc(OC)c(C(=O)Nc5c(F)cccc5F)c4)nc4ccccn34)n2)c(OC)cc1N1CCC(N2CCN(S(C)(=O)=O)CC2)CC1` belongs 0.55 ± 0.01; to `N[C@@H]1CCCN(c2c(/C=C3\SC(=O)NC3=O)cccc2-c2ccccc2)C1`, 0.697 ± 0.13. Regarding `O=S(=O)(c1cccc2cnccc12)N1CCCNCC1` [Fasudil (HA-1077) HCl], the relative cell viability turned out to be 1.13 ± 0.1. To `CCS(=O)(=O)c1cccc(-c2cc(C(=O)NC3CCN(C)CC3)c(C)c3[nH]c4ncc(C)cc4c23)c1` belongs 0.397 ± 0.046; to `C=CC(=O)Nc1cccc(Nc2nc(Nc3ccc(NC4CN(CCF)C4)cc3OC)ncc2C(F)(F)F)c1`, 0.443 ± 0.068. As for `CN1CCN(c2ccc(Nc3cc(-c4cccc(-n5ccc6cc(C7CC7)cc(F)c6c5=O)c4CO)cn(C)c3=O)nc2)CC1`, the figure is 0.763 ± 0.067; as for `Cc1cc([C@@H](C)Nc2ccccc2C(=O)O)c2nc(N3CCOCC3)cc(=O)n2c1`, 0.593 ± 0.18; as for `O=C(O)C(Cc1ccccc1[N+](=O)[O-])=NNc1nc(-c2ccc(Cl)c(Cl)c2)cs1` (mixture of isomers), 1.27 ± 0.046. As to `Cc1cnc(Nc2ccc(N3CCN(C)CC3)cc2)nc1Nc1cccc(S(=O)(=O)NC(C)(C)C)c1`, the relative cell viability came out at 0.223 ± 0.061. To `CN(c1ccccc1CNc1nc(Nc2ccc3c(c2)CC(=O)N3)ncc1C(F)(F)F)S(C)(=O)=O` belongs 0.723 ± 0.045. Consider `CN1CCN(c2ccc3nc(-c4c(N)c5c(F)cccc5[nH]c4=O)[nH]c3c2)CC1` [Dovitinib (TKI-258, CHIR-258)], for which the relative cell viability stood at 0.827 ± 0.1. As for `OCCn1cc(-c2ccc3c(c2)CC/C3=N\O)c(-c2ccncc2)n1`, the figure is 0.687 ± 0.13; as for `O=C(Nc1nc2cccc(-c3ccc(CN4CCS(=O)(=O)CC4)cc3)n2n1)C1CC1` [Filgotinib (GLPG0634)], 0.687 ± 0.035; as for `CS(=O)(=O)CCNCc1ccc(-c2ccc3ncnc(Nc4ccc(OCc5cccc(F)c5)c(Cl)c4)c3c2)o1` [Lapatinib], 1.21 ± 0.064.

On to `Cc1cc(C(=O)NOCCO)c(Nc2ccc(I)cc2F)n(C)c1=O`, for which the relative cell viability was 0.793 ± 0.16.

In the case of `CC[C@H](Nc1ncnc2[nH]cnc12)c1nc2cccc(F)c2c(=O)n1-c1ccccc1` [Idelalisib (CAL-101, GS-1101)], the relative cell viability is 0.753 ± 0.031. As for `Cc1[nH]c(/C=C2\C(=O)Nc3ccccc32)c(C)c1CCC(=O)O` [Orantinib (TSU-68, SU6668)], the figure is 0.903 ± 0.057; as for `CO[C@@H](C(=O)N1Cc2[nH]nc(NC(=O)c3ccc(N4CCN(C)CC4)cc3)c2C1)c1ccccc1`, 0.507 ± 0.1. On to `Cc1c(Cn2c(C)nc3c(C(=O)O)cc(N4CCOCC4)cc32)cccc1C(F)(F)F`, for which the relative cell viability was 0.823 ± 0.045. As for `COc1cccc2cc(-c3nc([C@H]4CC[C@H](C(=O)O)CC4)n4ncnc(N)c34)[nH]c12`, the figure is 0.7 ± 0.07.
